# This excerpt belongs to a sample that is enriched for hits.
# mHTT-CaM PPI inh = inhibitors of human mutant huntingtin-calmodulin interaction; hit rate 3.6% among 190,000; AlphaScreen His-mHTT/GST-CaM binding, luminescence; AID 1671202; inhibition, % at 15 µM;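 also: 0% = both proteins with DMSO and 100% = one protein alone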
# Pf apPOL inh = Pf-apPOL DNA polymerase inhibition. Recombinant Pf-apPOL, molecular beacon fluorescence, 1.5 h. inhibition, % at 10 µM. hit rate 0.25% among 210,000. AID 1794808
# Numbers without * were called inactive; x = no result given; ! = not confirmed by another sample. Rule as the data show it: active = inhibition above about 50%; inactive = the rest.
SMILES,mHTT-CaM PPI inh,Pf apPOL inh
Cc1ccc(C(=O)N2CCCC(c3ccnc(Nc4ccc(F)cc4)n3)C2)s1 (stereo unspecified),82*,0
Cc1ccccc1OCC(=O)O,-3,3
O=C(NCc1cccnc1)c1cc(-c2ccc(Cl)c(Cl)c2)on1,0,2
O=C(Nc1ccccc1Cl)C1CCN(C(=O)c2cccs2)CC1,-4,2
Cn1ncc(N2CCCC(C(=O)N3CCN(S(C)(=O)=O)CC3)C2)cc1=O (stereo unspecified),-2,-8
O=C(CN1CCc2ccccc2C1C(=O)N1CCCCC1)Nc1ccc(Cl)cc1F (stereo unspecified),-6,-2
CC(C)CC(=O)Nc1ccc2c(c1)CC(C(=O)NCCCc1ccccc1)CO2 (stereo unspecified),-8,-7
CCOc1ccc(Nc2cc(C)nc3ccc(Cl)cc23)cc1,2,-2
Cc1cc(=O)oc2c3c(ccc12)OCN(c1ccc(Cl)cc1)C3,27,2
O=C(Nc1ccc(C(F)(F)F)cc1)c1cc2c(=O)oc3ccccc3c2s1,-1,-3
COc1ccc(S(=O)(=O)N=C2C=C(Nc3cccc(C)c3)C(=O)c3ccccc32)cc1,91*,-16
O=C(CN1C(=O)/C(=C/c2ccc(Cl)cc2)Sc2ccccc21)NCCc1ccccc1,9,21
Cc1cc(/C=C(\C#N)c2nc3ccccc3[nH]2)c(C)n1-c1ccc(F)cc1,24,-2
CC(C)CCNC(=O)C1(C)CCc2ccccc2C(=O)N1CCc1c[nH]c2ccccc12 (stereo unspecified),98*,-5
O=C1c2ccccc2C(=O)c2c(NC3CCCCC3)ccc(NC3CCCCC3)c21,x,-2
COc1cc(/C=C2\C(C)=C([N+](=O)[O-])CS2(=O)=O)ccc1O,87*,-1
COc1ccc(C)cc1NC(=O)c1ccc(N(Cc2ccc(C)cc2)S(C)(=O)=O)cc1,3,-2
Cc1cc(C)nc(SCC(=O)NCc2ccco2)n1,-6,1
O=C(Nc1cc(-c2ccco2)nn1CCO)c1ccc(S(=O)(=O)N2CCOCC2)cc1,26,8
c1ccc(-c2noc(-c3ccco3)n2)nc1,4,-12
O=C(/C=C/c1ccco1)Nc1ccc(NC(=O)c2ccco2)cc1,30,-6
O=C(c1ccc(C(F)(F)F)cc1)N1CCC(=O)N([C@H](COCc2ccc(C(F)(F)F)cc2)Cc2ccccc2)CC1,99*,-1
Nc1ccc(Nc2ccc([N+](=O)[O-])cc2)cc1,52*,-5
COc1cccc(-c2nc(C=Nc3ccc(I)cc3)c(O)o2)c1,1,-5
COc1ccc(CC(=O)N2CCC(c3cc(N)on3)CC2)cc1,-4,-3
SMILES,mHTT-CaM PPI inh,Pf apPOL inh
Cc1ccc(C2SCC(=O)N2CC(=O)NC(C)C)cc1 (stereo unspecified),2,-1
CCc1ccc(S(=O)(=O)N2CCCC(C)(C(=O)NCc3ccc(F)cc3)C2)cc1 (stereo unspecified),17,3
CCC(CC)C(=O)N1CCCN(c2nc3ccccc3nc2-c2ccccc2)CC1,-30,3
Cc1cc(=O)[nH]c(-c2ccccc2)n1,x,-2
Cc1nc(C(=O)N2CCN(C(C)C)CC2)c(C)n1C1CCN(S(C)(=O)=O)CC1,4,-12
CN(C)c1cccc(C(=O)N2CCC(CCOCc3cccc(F)c3)CC2)c1,48,-6
O=C(NCc1cc(-c2ccc(Cl)cc2)on1)c1c(F)cccc1F,-10,-9
COc1ccc(N2C(=O)C3CCCN3C2c2ccc(Cl)cc2)cc1Cl (stereo unspecified),2,-3
O=c1nc(/C=C/c2ccc(-c3ccccc3[N+](=O)[O-])o2)cc(C(F)(F)F)[nH]1,90*,1
CC(C)CCNC(=O)N1CCC(c2nc3ccncc3n2C(C)C)C1 (stereo unspecified),3,0
CC(C)(C)C1CCc2onc(C(=O)Nc3ccc(F)cc3F)c2C1 (stereo unspecified),-4,-8
Cc1ccc(C2=NN(C(=O)CN3CCOCC3)C(c3ccccc3C)C2)c(C)c1 (stereo unspecified),86*,-2
OC[C@@H]1[C@@H](c2ccc(F)cc2)C(c2cccc(Cl)c2)=NN1c1ccccc1,72*,0
Cc1ccc2[nH]cc(CCN3CC(C(=O)Nc4cccc(Cl)c4)CC3=O)c2c1 (stereo unspecified),47,-2
O=S(=O)(NCc1ccccc1)c1ccc2[nH]c3c(c2c1)CCCCC3,57*,-4
O=C(CCCOc1ccccc1)N1CCc2ccccc21,-3,-1
COCOCCn1cc(CN2CCS(=O)(=O)N(Cc3ccc(-c4ccccc4)cc3)C(C(C)C)C2=O)nn1 (stereo unspecified),54*,-22
CCSc1nc(NCC(C)C)c2cnn(CCNC(=O)c3cn(C)nc3OC)c2n1,0,-5
Cc1ccc(S(=O)(=O)N2CCN(C(=O)c3ccccc3)C2c2ccc(N(C)C)cc2)cc1 (stereo unspecified),56*,-17
CC1=CC(=NS(=O)(=O)c2ccc(Cl)cc2)C(C)=CC1=O,65*,-2
O=C(/C=C/c1ccccc1)Nc1c2c(nn1-c1cccc(Cl)c1)CSC2,53*,-3
CCC(C)(C)NS(=O)(=O)c1cc(-c2nc(C)cs2)n(C)c1C,-1,5
CCCC(=O)Nc1ccc(O)c(C(=O)C=Cc2ccc(C(=O)O)cc2)c1,0,-8
O=C(Nc1ccc(N2CCN(Cc3cccc(F)c3)CC2)nc1)C1CC1,7,3
Clc1cc(Cl)cc(Nc2nc(-c3ccccc3)cs2)c1,96*,-5
SMILES,mHTT-CaM PPI inh,Pf apPOL inh
O=C1CCC=C1CSc1ccccc1,-7,x
O=S(=O)(NCCc1ccc(F)cc1)c1ccc(Br)cc1,-18,-10
CCOC(=O)N1CCN(C(=O)Cn2cnc3c(cnn3-c3ccc(C)cc3C)c2=O)CC1,5,6
CC(=O)Nc1ccc(NC2=CC(=NS(=O)(=O)c3ccc(C)cc3)c3ccccc3C2=O)cc1,39,-1
Cc1nc2ccc(NC(=O)N3CCCC3)cc2nc1C,0,1
O=c1nc(/C=C/c2ccc(-c3cccc(Cl)c3)o2)cc(C(F)(F)F)[nH]1,91*,-6
Cc1cccc(C(=O)Sc2n[nH]c(=O)[nH]c2=O)c1,70*,-12
COc1cc(OC)c2c(-c3ccccc3)cc(=O)oc2c1C(CCN1CCCC(C)C1)c1ccc2c(c1)OCO2 (stereo unspecified),100*,-12
Cn1nc(NC(=O)c2cccn(C)c2=O)c2c1NC(=O)CC2c1ccco1 (stereo unspecified),-14,1
CCCCC[C@H](C)N1C[C@@H](COCc2ccccc2)Oc2cc(N3CC[C@@H](O)C3)ccc2S1(=O)=O,74*,-7
COc1ccc2c(c1)C(C)(C)C1(C=Cc3cc([N+](=O)[O-])cc(OC)c3O1)N2C (stereo unspecified),61*,3
CCCn1ccc2oc(C)c(C(=O)N3CCN(c4ccccc4)CC3)c2c1=O,29,1
CC(=NO)C(C)(C)Nc1cc(C(F)(F)F)cc(C(F)(F)F)c1,x,10
COC(=O)Oc1ccc2c(=O)c(-c3ccccc3OC)coc2c1,50*,2
Cc1ccc2n1CCn1cc(-c3ccc(Br)cc3)cc1-2,99*,-7
COc1ccc(/C=C2\C(=O)Nc3ccc(Br)cc32)cc1O,99*,-8
O=C(c1cc(C2CC2)[nH]n1)N1CCc2nc3cc(-c4ccccc4Cl)[nH]n3c(=O)c2C1,59*,26

# Screening data deposited in PubChem BioAssay by University of Kansas High Throughput Screening Laboratory.
